# Values joined by “and” are separate entries in the source; they are usually repeats but may differ in a detail not shown here. Equal entries are not always repeated. Values without a mark were called inactive. Inconclusive results are not listed. A call without a number means that no potency is given here. Active and inactive are the calls of the source. Unless noted, calls come from the whole dose curve; as a rule, active = well fitted curve in the direction sought with a large enough effect; inconclusive = small, poorly fitted or top-dose-only effect, or another doubt; inactive = no such curve, though single readings can be large; an effect the other way counts as inactive or inconclusive.
# Key:
# CASKI = experiment: Primary qHTS to identify gynecologic anti-cancer compounds using libraries of approved drugs and bioactive compounds (AID 1345084); settings: Gynecologic cancer cell panel viability, ATPlite luminescence, 48 h; series mostly up to 57.5 µM; note: nearly all actives have a fitted effect of over 55% in size; note: potency is the fitted concentration of half-maximal effect
# Outline: (§1)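 Luminescence from the ATPlite ATP-monitoring reagent indicates viable cell number; lower signal means cytotoxicity. Cells received compound 16 h after seeding and were exposed for 48 h across five concentrations.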
# Es-2 = experiment: as above; settings: Gynecologic cancer cell panel viability, ATPlite luminescence, 48 h; series mostly up to 57.5 µM
# Outline: as §1
# HeLa = experiment: as above; settings: Gynecologic cancer cell panel viability, ATPlite luminescence, 48 h; series mostly up to 57.5 µM
# Outline: as §1
# Hek293T = experiment: as above; settings: Gynecologic cancer cell panel viability, ATPlite luminescence, 48 h, control line for the selectivity index; series mostly up to 57.5 µM
# Outline: as §1
# OV90 = experiment: as above; settings: Gynecologic cancer cell panel viability, ATPlite luminescence, 48 h; series mostly up to 57.5 µM
# Outline: as §1
# PA-1 = experiment: as above; settings: Gynecologic cancer cell panel viability, ATPlite luminescence, 48 h; series mostly up to 57.5 µM
# Outline: as §1
# SKOV3 = experiment: as above; settings: Gynecologic cancer cell panel viability, ATPlite luminescence, 48 h; series mostly up to 57.5 µM
# Outline: as §1
# Tov-21-G = experiment: as above; settings: Gynecologic cancer cell panel viability, ATPlite luminescence, 48 h; series mostly up to 57.5 µM
# Outline: as §1
# Tov112D = experiment: as above; settings: Gynecologic cancer cell panel viability, ATPlite luminescence, 48 h; series mostly up to 57.5 µM
# Outline: as §1
# JEG-3 = experiment: as above; settings: Gynecologic cancer cell panel viability, ATPlite luminescence, 48 h; series mostly up to 57.5 µM
# Outline: as §1
# [1] = qHTS assay to identify inhibitors of the type 1 interferon - major histocompatibility complex class I in skeletal muscle: Counter screen cell viability and HiBit confirmation (AID 1347412); settings: iHSKM muscle cells + IFN-b, HiBiT or CellTiter-Glo, 24 h; for Potency: HiBiT; for activity change, negative = inhibition: Viability, at 45.9 µM (top of the series); note: potency is the fitted concentration of half-maximal effect; for all read-outs here: nearly all actives have a fitted effect of over 60% in size
# Outline: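 HLA-B*08:01–HiBiT knock-in immortalized human myoblasts (C25cl48) stimulated with 4.0 ng/ml human IFN-beta and dosed with compound in a 12-point 1:3 titration (top final 46 uM). After 24 hrs at 37 C, HiBiT lytic luminescence or CellTiter Glo ATP read out.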
# [2] = Drug repurposing screens with cells derived from glioblastoma tumor samples (AID 1345199); settings: GBM patient neurospheres viability, ATP luminescence, 48 h; note: nearly all actives have a fitted effect of over 40% in size; note: potency is the fitted concentration of half-maximal effect
# Outline: (§2)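 Primary testing used CD133+ neurospheres from four GBM patients, seven concentrations, 48 h exposure and ATP-based viability; confirmation added three slower-growing patient lines.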
# astro = experiment: as above; settings: viability, ATP luminescence, 48 h; series mostly up to 45.9 µM
# Outline: as §2
# [3] = qHTS assay for small molecule activators of the human pregnane X receptor (PXR) signaling pathway (AID 720659; call rule not given here)
# [4] = at 45.9 µM (top of the series), tumour line B
smiles,measurement,setting,value
CC1(C)CCC(CN2CCN(c3ccc(C(=O)NS(=O)(=O)c4ccc(NCC5CCOCC5)c([N+](=O)[O-])c4)c(Oc4cnc5[nH]ccc5c4)c3)CC2)=C(c2ccc(Cl)cc2)C1,Potency,CASKI,inactive
same,Potency,Es-2,inactive
same,Potency,HeLa,inactive
same,Potency,Hek293T,inactive
same,Potency,OV90,inactive
same,Potency,PA-1,inactive
same,Potency,SKOV3,inactive
same,Potency,Tov-21-G,inactive
same,Potency,Tov112D,inactive
COc1cc2ncnc(-n3nc(-c4ccccn4)nc3N)c2cc1OC,Potency,CASKI,inactive
same,Potency,Es-2,inactive
same,Potency,HeLa,inactive
same,Potency,Hek293T,inactive
same,Potency,JEG-3,inactive
same,Potency,OV90,inactive
same,Potency,PA-1,inactive
same,Potency,Tov-21-G,inactive
same,Potency,Tov112D,inactive
CC(=O)Nc1ccc([C@H](C)C(=O)Nc2ncc(C(C)C)s2)cc1,Potency,Es-2,14.1 µM (active)
same,Potency,Hek293T,15.8 µM (active)
same,Potency,JEG-3,inactive
same,Potency,PA-1,22.4 µM (active)
same,Potency,SKOV3,inactive
same,Potency,[1],2.49 µM (active)
same,"activity change, negative = inhibition",[1],-0.582%
CC[C@]1(O)C[C@@H]2CN(CCc3c([nH]c4ccccc34)[C@@](C(=O)OC)(c3cc4c(cc3OC)N(C)[C@H]3[C@@](O)(C(=O)OC)[C@H](OC(C)=O)[C@]5(CC)C=CCN6CC[C@]43[C@@H]65)C2)C1,Potency,Es-2,1.12 µM (active) and 708 nM (active) and 794 nM (active)
same,Potency,HeLa,316 nM (active) and 1.12 µM (active) and 631 nM (active)
same,Potency,JEG-3,0.631 µM (active)
same,Potency,OV90,11.2 µM (active) and 4.47 µM (active) and 7.94 µM (active)
same,Potency,PA-1,316 nM (active) and 355 nM (active)
same,Potency,Tov-21-G,316 nM (active) and 447 nM (active) and 631 nM (active)
same,Potency,Tov112D,158 nM (active) and 316 nM (active)
NC(=O)c1ccc2nc(-c3ccc(Oc4ccc(Cl)cc4)cc3)[nH]c2c1,Potency,CASKI,inactive
same,Potency,Hek293T,inactive
same,Potency,JEG-3,inactive
same,Potency,PA-1,15.8 µM (active)
same,Potency,Tov112D,inactive
CC(=O)O[C@]1(C(C)=O)CC[C@H]2[C@@H]3C=C(Cl)C4=CC(=O)[C@@H]5C[C@@H]5[C@]4(C)[C@H]3CC[C@@]21C,Potency,CASKI,inactive
same,Potency,Es-2,inactive
same,Potency,Hek293T,inactive
same,Potency,JEG-3,inactive
same,Potency,OV90,inactive
same,Potency,PA-1,inactive
same,Potency,SKOV3,inactive
same,Potency,Tov-21-G,inactive
same,Potency,Tov112D,inactive
same,"activity, negative = cell killing",[2]; [4],-17.9%
same,"activity, negative = cell killing","[2]; at 45.9 µM (top of the series), tumour line D",-23%
same,"activity, negative = cell killing","[2]; at 46.1 µM (top of the series), tumour line C",2.8%
same,Potency,astro,inactive
same,outcome,[3],inactive
CN(C)Cc1ccc(-c2nc3cccc4c3n2CCNC4=O)cc1,Potency,CASKI,inactive
same,Potency,HeLa,inactive
same,Potency,JEG-3,inactive
same,Potency,OV90,inactive
same,Potency,SKOV3,inactive
same,Potency,Tov112D,inactive
Cc1ccc(Nc2cc(-c3cccc(N4C(=O)c5ccccc5C4=O)c3)ncn2)cc1NS(C)(=O)=O,Potency,CASKI,inactive
same,Potency,Es-2,inactive
same,Potency,HeLa,inactive
same,Potency,OV90,inactive
same,Potency,SKOV3,inactive
same,Potency,Tov-21-G,inactive
same,Potency,Tov112D,inactive
CC(C)C(=O)Nc1ncc(-c2cc(C(F)F)nn2-c2c(Cl)cccc2Cl)s1,Potency,CASKI,inactive
same,Potency,Es-2,inactive
same,Potency,Hek293T,inactive
same,Potency,JEG-3,inactive
same,Potency,OV90,inactive
same,Potency,SKOV3,inactive
COCCOC(=O)C1=C(C)NC2=C(C(=O)CC(c3ccccc3OC)C2)C1c1cccc(O)c1 (centres undefined),Potency,CASKI,inactive
same,Potency,Es-2,inactive
same,Potency,Hek293T,inactive
same,Potency,JEG-3,inactive
same,Potency,OV90,inactive
same,Potency,PA-1,inactive
same,Potency,Tov-21-G,inactive
same,Potency,Tov112D,inactive
CN1CCN(CCOc2cc(OC3CCOCC3)c3c(Nc4c(Cl)ccc5c4OCO5)ncnc3c2)CC1,Potency,Es-2,inactive
same,Potency,HeLa,inactive
same,Potency,Hek293T,inactive
same,Potency,JEG-3,inactive
same,Potency,SKOV3,3.55 µM (active)
same,Potency,Tov-21-G,2.24 µM (active)
same,Potency,Tov112D,inactive
O=C(CCCCCCC(=O)Nc1ccccc1)NO,Potency,Es-2,7.08 µM (active) and 12.6 µM (active)
same,Potency,HeLa,8.91 µM (active) and 10 µM (active)
same,Potency,JEG-3,3.98 µM (active) and 8.91 µM (active)
same,Potency,SKOV3,3.16 µM (active) and 12.6 µM (active)
same,Potency,Tov-21-G,11.2 µM (active) and 5.01 µM (active)
same,Potency,Tov112D,7.08 µM (active) and 11.2 µM (active)
same,Potency,astro,10 µM (active) and 8.91 µM (active)
same,Potency,[1],3.52 µM (active)
same,"activity change, negative = inhibition",[1],2.12%
Cc1nc(N)sc1-c1ccnc(Nc2ccc(N3CCOCC3)cc2)n1,Potency,Es-2,10 µM (active)
same,Potency,HeLa,2.51 µM (active)
same,Potency,OV90,15.8 µM (active)
same,Potency,PA-1,8.91 µM (active)
same,Potency,SKOV3,8.91 µM (active)
same,Potency,Tov-21-G,14.1 µM (active)
same,Potency,Tov112D,12.6 µM (active)
same,Potency,[1],5.57 µM (active)
Cc1ccn(-c2ccc(-c3ncco3)cc2)c(=O)c1-c1ccc2nc(N)ncc2c1,Potency,HeLa,inactive
same,Potency,Hek293T,inactive
same,Potency,JEG-3,inactive
same,Potency,OV90,inactive
same,Potency,PA-1,11.2 µM (active)
same,Potency,SKOV3,3.55 µM (active)
same,Potency,Tov-21-G,11.2 µM (active)
same,Potency,Tov112D,inactive
COc1cc(N2CCC(N3CCN(C)CC3)CC2)ccc1Nc1ncc(Cl)c(Nc2ccccc2S(=O)(=O)C(C)C)n1,Potency,CASKI,7.94 µM (active)
same,Potency,HeLa,3.16 µM (active)
same,Potency,JEG-3,inactive
same,Potency,PA-1,10 µM (active)
same,Potency,Tov-21-G,7.08 µM (active)
same,Potency,[1],17.6 µM (active)
CC(C)(C)c1cc(C(=O)O)c(NC(=O)Nc2ccc3[nH]ncc3c2)s1,Potency,Es-2,inactive
same,Potency,HeLa,inactive
same,Potency,Hek293T,inactive
same,Potency,JEG-3,inactive
same,Potency,OV90,inactive
same,Potency,PA-1,inactive
same,Potency,SKOV3,inactive
same,Potency,Tov-21-G,inactive
same,Potency,Tov112D,inactive
CN1C[C@H]2c3ccccc3Oc3ccc(Cl)cc3[C@@H]2C1,Potency,CASKI,inactive
same,Potency,HeLa,inactive
same,Potency,JEG-3,inactive
same,Potency,PA-1,inactive
same,Potency,Tov-21-G,inactive
same,Potency,Tov112D,inactive
same,"activity, negative = cell killing",[2]; [4],-17.5%
same,Potency,[2]; tumour line A,10 µM (active)
CC(=O)N(C)C1(c2ccccc2)CCN(CCC[C@]2(c3ccc(Cl)c(Cl)c3)CCCN(C(=O)c3ccccc3)C2)CC1,Potency,CASKI,22.4 µM (active)
same,Potency,SKOV3,22.4 µM (active)
NC(=O)c1cccc2[nH]c(-c3ccc([C@H]4CCCN4)cc3F)nc12,Potency,CASKI,12.6 µM (active)
same,Potency,Es-2,31.6 µM (active)
same,Potency,Hek293T,17.8 µM (active)
same,Potency,JEG-3,14.1 µM (active)
same,Potency,OV90,14.1 µM (active)
same,Potency,PA-1,12.6 µM (active)
same,Potency,Tov-21-G,14.1 µM (active)
same,Potency,Tov112D,12.6 µM (active)
COc1ncc(-c2ccc3nccc(-c4ccnnc4)c3c2)cc1NS(=O)(=O)c1ccc(F)cc1F,Potency,HeLa,0.631 µM (active)
same,Potency,Hek293T,0.1 µM (active)
same,Potency,JEG-3,25.1 µM (active)
same,Potency,OV90,3.55 µM (active)
same,Potency,PA-1,0.355 µM (active)
same,Potency,Tov-21-G,12.6 µM (active)
